Results filed as inconclusive are left out. A number with no mark means an inactive call. Active and inactive are the calls of the source. The call rests on the fitted dose curve; in most records, active means well fitted inhibition curve with a large enough effect; inconclusive means small, poorly fitted or top-dose-only effect; inactive means flat fitted curve, though single readings scatter.
tested on: DIV17; assay: qHTS profiling for inhibitors of Plasmodium falciparum proliferation (AID 504749); further: nearly all actives have a fitted effect of over 60% in size;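 on activity, negative = inhibition: 0% = DMSO vehicle and full inhibition = artemisinin control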; conditions: P. falciparum in erythrocytes, SYBR Green DNA, 72 h; series mostly up to 28.7 µM; activity, negative = inhibition: at the top concentration
Procedure, shortened: (§1)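 Fluorescence of SYBR Green-bound parasite DNA, read at 485/535 nm, served as the growth measure. Infected erythrocytes were cultured with compound 72 h; artemisinin (0.29 uM) and DMSO wells defined the normalization range.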
Potency means the concentration at half of the fitted maximal effect.

SMILES | activity, negative = inhibition | Potency
COc1ccc(OC)c(C(O)C(C)N)c1 (stereo unspecified) | -11.3% | 
CCON=O | -14.4% | 
CCCCCl | -1.53% | 
COC([CH2][Hg])CNC(=O)c1ccccc1OCC(=O)O (stereo unspecified) | -2.11% | 
CC(C)(O)C1C2OC(=O)C1C1(O)CC3OC34C(=O)OC2C14C (stereo unspecified) | -11% | 
C[CH2][Hg][S]c1ccccc1C(=O)O |  | 1.51 µM (active)
O=C1C2CC=CCC2C(=O)N1SC(Cl)(Cl)Cl (stereo unspecified) | 2.22% | 
N#CN | 0.087% | 
O=C1CCCCC1CN1CCCCC1 (stereo unspecified) | -7.54% | 
CN1C2CCC1CC(OC(c1ccccc1)c1ccc(Cl)cc1)C2 (stereo unspecified) |  | 7.57 µM (active)
COC1=CC=C2[C@H]3Cc4ccc(OC)c5c4[C@@]2(CCN3C)[C@H]1O5 | -11.5% [at 12.8 µM] | 
S=C=S | -3.65% | 
O=[N+]([O-])C(Br)(CO)CO | 9.43% | 
COc1ccc2c3c1O[C@H]1C(=O)CC[C@H]4[C@@H](C2)N(C)CC[C@]314 | -2.27% | 
CC(=O)O[C@H]1CC[C@H]2[C@@H]3CCC4=CC(=O)CCC4=C3C=C[C@]12C | 3.91% | 
CCCCCCCCOC(=O)c1ccccc1C(=O)OCCCCCCCC | -0.225% | 
O=C1CCO1 | 3.57% | 
O=C(CS(=O)C(c1ccccc1)c1ccccc1)NO (stereo unspecified) | -1.11% | 
C=CCN1CC[C@]23c4c5ccc(O)c4O[C@H]2[C@@H](O)C=C[C@H]3[C@H]1C5 | 2.92% | 
O=c1[nH]cc(N(CCCl)CCCl)c(=O)[nH]1 | -24.3% | 

SMILES | activity, negative = inhibition | Potency
C/C(=C\c1csc(C)n1)[C@@H]1C[C@@H]2O[C@]2(C)CCC[C@H](C)[C@H](O)[C@@H](C)C(=O)C(C)(C)[C@@H](O)CC(=O)O1 |  | 0.0034 µM (active)
CCC(N)Cc1c[nH]c2ccccc12 (stereo unspecified) | -11.5% | 
C#CC(C)(O)CC (stereo unspecified) | -4.51% | 
CCCCNCC(O)c1ccc(O)cc1 (stereo unspecified) | -7.55% | 
O[C@H]1[C@H]2[C@H](O)CCCN2C[C@H]1O | 4.64% | 
C=CCN1CCC23c4c5ccc(O)c4O[C@H]2C(=O)CC[C@@]3(O)C1C5 (stereo partly specified) | 6.2% | 
CC(=O)OO | -25.2% | 
CCCC(=O)OC(C(Cl)(Cl)Cl)P(=O)(OC)OC (stereo unspecified) | -26.8% | 
[N-]=[N+]=CC(=O)OCC(N)C(=O)O (stereo unspecified) | 2.12% | 
CC(C)CCON=O | 4.16% | 
CC(C)(C)c1cc(O)ccc1O |  | 5.36 µM (active)
COCC(C)N(C(=O)CCl)c1c(C)csc1C (stereo unspecified) | -0.348% | 
C[N+]1(C)CCCCC1COC(=O)C(O)(c1ccccc1)c1ccccc1 (stereo unspecified) | -2.34% | 
CCC1(c2ccccc2)C(=O)NC(=O)NC1=O | 4.05% | 
C[N+]1(C)C2CCC1CC(OC(=O)c1c[nH]c3ccccc13)C2 (stereo unspecified) | -11.1% | 
O=S(=O)(O)c1cc(O)ccc1O | 2.57% [at 12.8 µM] | 
FC(F)OC(F)(F)C(F)Cl (stereo unspecified) | -13.9% | 
CNC1(c2ccccc2Cl)CCCCC1=O (stereo unspecified) |  | 13.5 µM (active)
c1ccc2sc(SNC3CCCCC3)nc2c1 | -6.17% | 

tested on: DIV30; assay: as above; conditions: P. falciparum in erythrocytes, SYBR Green DNA, 72 h; series mostly up to 28.7 µM; activity, negative = inhibition: at the top concentration
Procedure, shortened: as §1

SMILES | activity, negative = inhibition | Potency
COc1ccc(OC)c(C(O)C(C)N)c1 (stereo unspecified) | -5.69% | 
CCON=O | -0.789% | 
CCCCCl | -4.13% | 
COC([CH2][Hg])CNC(=O)c1ccccc1OCC(=O)O (stereo unspecified) | 10.7% | 
CC(C)(O)C1C2OC(=O)C1C1(O)CC3OC34C(=O)OC2C14C (stereo unspecified) | 0.979% | 
C[CH2][Hg][S]c1ccccc1C(=O)O |  | 4.26 µM (active)
O=C1C2CC=CCC2C(=O)N1SC(Cl)(Cl)Cl (stereo unspecified) | -9.01% | 
O=C1CCCCC1CN1CCCCC1 (stereo unspecified) | -7.64% | 
CN1C2CCC1CC(OC(c1ccccc1)c1ccc(Cl)cc1)C2 (stereo unspecified) |  | 7.57 µM (active)
COC1=CC=C2[C@H]3Cc4ccc(OC)c5c4[C@@]2(CCN3C)[C@H]1O5 | 0.492% [at 12.8 µM] | 
S=C=S | -4.29% | 
O=[N+]([O-])C(Br)(CO)CO | 1.97% | 
COc1ccc2c3c1O[C@H]1C(=O)CC[C@H]4[C@@H](C2)N(C)CC[C@]314 | 4.92% | 
CC(=O)O[C@H]1CC[C@H]2[C@@H]3CCC4=CC(=O)CCC4=C3C=C[C@]12C | -10.2% | 
CCCCCCCCOC(=O)c1ccccc1C(=O)OCCCCCCCC | -3.95% | 
O=C1CCO1 | -0.214% | 
O=C(CS(=O)C(c1ccccc1)c1ccccc1)NO (stereo unspecified) | -0.735% | 
C=CCN1CC[C@]23c4c5ccc(O)c4O[C@H]2[C@@H](O)C=C[C@H]3[C@H]1C5 | 4.12% | 
O=c1[nH]cc(N(CCCl)CCCl)c(=O)[nH]1 | 5.16% | 

SMILES | activity, negative = inhibition | Potency
C/C(=C\c1csc(C)n1)[C@@H]1C[C@@H]2O[C@]2(C)CCC[C@H](C)[C@H](O)[C@@H](C)C(=O)C(C)(C)[C@@H](O)CC(=O)O1 |  | 0.0048 µM (active)
CCC(N)Cc1c[nH]c2ccccc12 (stereo unspecified) | 0.149% | 
C#CC(C)(O)CC (stereo unspecified) | 1.39% | 
CCCCNCC(O)c1ccc(O)cc1 (stereo unspecified) | -1.38% | 
O[C@H]1[C@H]2[C@H](O)CCCN2C[C@H]1O | -0.222% | 
C=CCN1CCC23c4c5ccc(O)c4O[C@H]2C(=O)CC[C@@]3(O)C1C5 (stereo partly specified) | -1.95% | 
CC(=O)OO | -18.6% | 
CCCC(=O)OC(C(Cl)(Cl)Cl)P(=O)(OC)OC (stereo unspecified) | -7.63% | 
[N-]=[N+]=CC(=O)OCC(N)C(=O)O (stereo unspecified) | -4.1% | 
CC(C)CCON=O | -0.407% | 
CC(C)(C)c1cc(O)ccc1O |  | 9.53 µM (active)
C[N+]1(C)CCCCC1COC(=O)C(O)(c1ccccc1)c1ccccc1 (stereo unspecified) | 2.87% | 
CCC1(c2ccccc2)C(=O)NC(=O)NC1=O | -13.3% | 
C[N+]1(C)C2CCC1CC(OC(=O)c1c[nH]c3ccccc13)C2 (stereo unspecified) | -0.253% | 
O=S(=O)(O)c1cc(O)ccc1O | 10.6% [at 12.8 µM] | 
FC(F)OC(F)(F)C(F)Cl (stereo unspecified) | 0.0747% | 
CNC1(c2ccccc2Cl)CCCCC1=O (stereo unspecified) | -23.4% | 
c1ccc2sc(SNC3CCCCC3)nc2c1 | -4.13% | 

Source: PubChem BioAssay (NCATS)
